Hit rate of the full screen: of about 310,000 compounds, about 2,200 (0.71%) showed an effect of 50% or more. The effect is printed as a negative number. What follows is part of a selection rich in strong results, with near analogues and random picks from the rest.
Biological target: human ether-à-go-go-related gene (hERG) potassium channel (human, UniProt Q12809)
Assay: primary screen, population patch clamp on CHO cells stably expressing hERG; higher = less effect of the substance

Sequence of human ether-à-go-go-related gene (hERG) potassium channel (Q12809 whole entry, looked up): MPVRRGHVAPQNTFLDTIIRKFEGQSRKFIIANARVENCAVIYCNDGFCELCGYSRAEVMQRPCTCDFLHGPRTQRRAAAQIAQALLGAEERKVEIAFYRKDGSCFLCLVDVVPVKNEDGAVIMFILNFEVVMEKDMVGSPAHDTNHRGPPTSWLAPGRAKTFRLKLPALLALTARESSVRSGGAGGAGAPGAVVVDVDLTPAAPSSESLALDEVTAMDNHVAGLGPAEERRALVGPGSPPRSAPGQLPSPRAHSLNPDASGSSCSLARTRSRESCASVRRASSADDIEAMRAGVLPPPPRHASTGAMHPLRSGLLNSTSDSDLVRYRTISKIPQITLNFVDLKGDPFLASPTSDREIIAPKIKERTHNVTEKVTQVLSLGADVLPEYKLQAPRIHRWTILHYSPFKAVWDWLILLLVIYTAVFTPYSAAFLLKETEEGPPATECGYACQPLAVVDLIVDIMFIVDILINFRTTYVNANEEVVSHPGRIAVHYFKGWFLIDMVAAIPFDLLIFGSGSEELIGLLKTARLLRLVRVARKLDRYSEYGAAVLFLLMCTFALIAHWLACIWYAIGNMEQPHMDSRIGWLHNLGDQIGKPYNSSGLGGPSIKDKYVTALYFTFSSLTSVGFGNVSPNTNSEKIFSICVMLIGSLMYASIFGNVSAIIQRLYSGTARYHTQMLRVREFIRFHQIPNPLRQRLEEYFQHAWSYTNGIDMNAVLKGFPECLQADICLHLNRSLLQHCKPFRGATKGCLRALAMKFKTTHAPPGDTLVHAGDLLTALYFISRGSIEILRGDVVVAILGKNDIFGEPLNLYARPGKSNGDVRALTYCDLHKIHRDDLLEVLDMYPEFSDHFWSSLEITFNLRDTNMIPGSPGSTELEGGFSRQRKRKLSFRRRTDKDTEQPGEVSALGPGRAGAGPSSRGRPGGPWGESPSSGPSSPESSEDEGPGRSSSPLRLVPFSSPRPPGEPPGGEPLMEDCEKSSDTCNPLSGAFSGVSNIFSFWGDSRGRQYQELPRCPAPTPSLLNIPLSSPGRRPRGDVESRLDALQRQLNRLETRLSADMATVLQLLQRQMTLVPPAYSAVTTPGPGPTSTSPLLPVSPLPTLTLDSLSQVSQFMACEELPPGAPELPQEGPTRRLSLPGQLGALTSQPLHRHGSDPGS

Compared with `O=C1C=C(O)C(n2cncn2)C(c2ccc(F)cc2)C1` (stereo not drawn), `O=C(O)CN(Cc1ccco1)S(=O)(=O)c1ccc(F)cc1` is higher in “hERG current change (%, negative = inhibition) at 1uM” value: -9.66% for the first, 11.9% for the second.

Compared with `COC(=O)c1cc(C(=O)OC)cc(N2C(=O)CC(NNC(=O)c3ccccc3Br)C2=O)c1` (stereo not drawn), `COc1ccc(OC)c(NC(=O)c2cccc(N3C(=O)C4C5CCC(C5)C4C3=O)c2)c1` (stereo not drawn) is lower in “hERG current change (%, negative = inhibition) at 1uM” value: 4.08% for the first, 2.22% for the second.

First: O=C1NC2(CCCCC2)C(=O)N1Cc1cc(=O)n2ccsc2n1
Second: O=C(N/C(=C\c1cccs1)C(=O)N1CCCCCC1)c1ccccc1
The “hERG current change (%, negative = inhibition) at 1uM” value of the first is higher: 6.06% for the first, 1.61% for the second.

Compared with `Cc1ccc(CN2C(=O)CCC2C(=O)NCc2ccccc2Cl)cc1` (stereo not drawn), `O=C(CN1CCN(Cc2ccccc2)CC1)NCc1ccc(Cl)cc1` is lower in “hERG current change (%, negative = inhibition) at 1uM” value: 7.62% for the first, -13.4% for the second.

First: Nc1nc2ccc(-c3nc4ccccc4o3)cc2s1
Second: [O-][n+]1onc2c3cc(-c4ccccc4)nnc3ccc21
The “hERG current change (%, negative = inhibition) at 1uM” value of the first is higher: 11.2% for the first, 1.69% for the second.

Compared with `CCOC(=O)N1CCN(c2ccnc3cc(Cl)ccc23)CC1`, `CC(=O)N1CCN(c2ccnc3cc(Cl)ccc23)CC1` is higher in “hERG current change (%, negative = inhibition) at 1uM” value: -36.7% for the first, -23.2% for the second.

First: CC(C)(C)C(=O)N1CCN(c2ccnc3cc(Cl)ccc23)CC1
Second: CC(C)(Oc1ccc(Cl)cc1)C(=O)N1CCN(c2ccccn2)CC1
The “hERG current change (%, negative = inhibition) at 1uM” value of the first is lower: -55.8% for the first, -1.81% for the second.

Compared with `c1cncc(-c2nc3ccccn3c2Nc2ccc3c(c2)OCCO3)c1`, `COc1cccc(NC(=O)c2cc(-c3cccnc3)nc3c(Cl)cccc23)c1` is higher in “hERG current change (%, negative = inhibition) at 1uM” value: 4.02% for the first, 7.59% for the second.

Going from `CCOc1cccc(C(=O)Nc2ccc3[nH]ncc3c2)c1` to `Cc1ccc(C(=O)Nc2cccc(C(=O)N3CCOCC3)c2)cc1`, the “hERG current change (%, negative = inhibition) at 1uM” value falls from 21.7% to 3.75%.

Compared with `O=C(N/C(=C/c1cccs1)C(=O)N1CCOCC1)c1cccs1`, `O=C(N/C(=C\c1cccs1)C(=O)N1CCOCC1)c1cccs1` is lower in “hERG current change (%, negative = inhibition) at 1uM” value: 8.07% for the first, 6.69% for the second.

First: Cc1ccc(NC(=O)/C(=C\c2cccs2)NC(=O)c2ccccc2)cc1
Second: Cc1cccc(NC(=O)/C(=C\c2cccs2)NC(=O)c2ccccc2)c1
The “hERG current change (%, negative = inhibition) at 1uM” value of the first is higher: -1.02% for the first, -65.1% for the second.

First: CN1CCN(C(=O)/C(=C\c2cccs2)NC(=O)c2cccs2)CC1
Second: CN1CCN(C(=O)/C(=C\c2cccs2)NC(=O)c2ccccc2)CC1
The “hERG current change (%, negative = inhibition) at 1uM” value of the first is higher: -77.3% for the first, -78.3% for the second.

Compared with `CN1CCN(C(=O)/C(=C\c2ccc3c(c2)OCO3)NC(=O)c2cccs2)CC1`, `O=C(N/C(=C\c1ccc2c(c1)OCO2)C(=O)N1CCOCC1)c1cccs1` is higher in “hERG current change (%, negative = inhibition) at 1uM” value: -75.6% for the first, -18.7% for the second.

Compared with `O=C(N/C(=C/c1cccs1)C(=O)N1CCCC1)c1ccccc1`, `O=C(Nc1ccccc1)/C(=C\c1cccs1)NC(=O)c1ccccc1` is higher in “hERG current change (%, negative = inhibition) at 1uM” value: 14.4% for the first, 14.9% for the second.

Going from `O=C(N/C(=C/c1ccc2c(c1)OCO2)C(=O)N1CCOCC1)c1cccs1` to `COc1cc(OC)cc(C(=O)Nc2ccc3c(c2)OCCO3)c1`, the “hERG current change (%, negative = inhibition) at 1uM” value falls from 9.57% to 7.93%.

Going from `Cc1ccc(NC(=O)CCC(=O)c2ccc(Br)cc2)cc1` to `O=C(CCc1ccccc1)Nc1ccc2ccccc2n1`, the “hERG current change (%, negative = inhibition) at 1uM” value falls from 10.9% to -2.39%.

First: COc1ccc(C(=O)N/N=C/c2cc(Br)ccc2O)cc1OC
Second: COc1ccc(/C=N/Nc2ccc(C(F)(F)F)cc2[N+](=O)[O-])cc1O
The “hERG current change (%, negative = inhibition) at 1uM” value of the first is higher: 14.7% for the first, 3.36% for the second.

Going from `CCOc1cc(/C=C2/C(=N)N3C(=NC2=O)SN=C3S(C)(=O)=O)ccc1OS(=O)(=O)c1ccccc1` to `CCOc1ccc(C(=O)NCC(=O)N2CCN(C/C=C/c3ccccc3)CC2)cc1OCC`, the “hERG current change (%, negative = inhibition) at 1uM” value falls from 17.3% to -1.35%.

Going from `CCOC(=O)c1sc2nc(C)nc(NCc3cccnc3)c2c1C` to `CCOC(=O)c1c(C)[nH]c(C(=O)O)c1C`, the “hERG current change (%, negative = inhibition) at 1uM” value rises from 10.8% to 11.5%.

Going from `COc1ccc2c(c1OC)C(=O)OC2C1c2c(cc3c(c2OC)OCO3)CCN1C.Cl` (stereo not drawn) to `COc1ccc(CC(O)CC2c3c(cc4c(c3OC)OCO4)CCN2C)cc1.Cl` (stereo not drawn), the “hERG current change (%, negative = inhibition) at 1uM” value falls from 9.06% to -51.8%.

Going from `COc1c2c(cc3c1C(CC(O)Cc1ccccc1)N(C)CC3)OCO2` (stereo not drawn) to `COc1cccc(CC2(CO)CCCN(C/C=C/c3ccccc3OC)C2)c1` (stereo not drawn), the “hERG current change (%, negative = inhibition) at 1uM” value falls from -14% to -32.8%.

First: CNC(=S)NNC(=O)c1sc2cc(C(F)(F)F)cnc2c1-c1ccccn1
Second: O=C(O)c1cccc(-n2cc(-c3cccc(C(F)(F)F)c3)cn2)c1
The “hERG current change (%, negative = inhibition) at 1uM” value of the first is lower: 4.79% for the first, 4.88% for the second.

Going from `O=C(CN1CCN(c2ccc(Cl)cc2)CC1)NCc1ccccc1` to `O=C(CN1CCN(C/C=C/c2ccccc2)CC1)NCc1ccc(Cl)cc1`, the “hERG current change (%, negative = inhibition) at 1uM” value falls from -23.6% to -72.5%.

Compared with `O=C(NCC(=O)N1CCN(C/C=C/c2ccccc2)CC1)c1ccc(OC(F)F)cc1`, `O=C(NCC(=O)N1CCCCCC1)c1ccc(OC(F)F)cc1` is higher in “hERG current change (%, negative = inhibition) at 1uM” value: -50.4% for the first, 10.4% for the second.

Compared with `O=C(CN1CCN(C/C=C/c2ccccc2)CC1)NCc1ccccc1`, `OCC1(Cc2ccccc2Cl)CCN(C/C=C/c2ccccc2)CC1` is higher in “hERG current change (%, negative = inhibition) at 1uM” value: -53.6% for the first, -27.8% for the second.

Compared with `Cl.O=C(CN1CCCC1)NCc1ccccc1`, `O=C(CN1CCCCCC1)NCc1ccccc1` is lower in “hERG current change (%, negative = inhibition) at 1uM” value: 13.4% for the first, 11.8% for the second.

Compared with `OC1CCCN(Cc2cccc3ccccc23)C1` (stereo not drawn), `COc1ccc(/C=C/CN2CCC(CO)(Cc3ccccc3Cl)CC2)cc1` is lower in “hERG current change (%, negative = inhibition) at 1uM” value: 14.7% for the first, -61.9% for the second.

Compared with `Cc1cc(C)cc(N2CC(O)Cn3c2nc2c3c(=O)[nH]c(=O)n2C)c1` (stereo not drawn), `COc1ccc(OC)c(N2C(=O)CC(Cc3cc(C)cc(C)c3)C2=O)c1` (stereo not drawn) is lower in “hERG current change (%, negative = inhibition) at 1uM” value: 9.84% for the first, 5.71% for the second.

Going from `Cc1ccc(/C=N/NC(=O)c2nnn(-c3nonc3N)c2CSc2ccccc2)cc1` to `COc1ccc(-c2cc(=[NH+]c3ccccc3)c3cc(C)ccc3o2)cc1.[O-][Cl+3]([O-])([O-])[O-]`, the “hERG current change (%, negative = inhibition) at 1uM” value rises from 11.4% to 14%.

First: O=C(N=C1SC2CS(=O)(=O)CC2N1CCc1ccccc1)C1CC1 (stereo not drawn)
Second: COc1ccccc1/C=C/CN1CCC(CO)(Cc2ccccc2)CC1
The “hERG current change (%, negative = inhibition) at 1uM” value of the first is higher: 9.32% for the first, 0.366% for the second.

First: O=C(NNC(=O)c1sc2cccc(Cl)c2c1Cl)Nc1ccccc1
Second: O=C(Cn1cc(/C=C\[N+](=O)[O-])c2ccccc21)Nc1ccccc1
The “hERG current change (%, negative = inhibition) at 1uM” value of the first is higher: 13.9% for the first, 8.45% for the second.

Going from `COc1ccc(-c2coc3c(C)c4oc(=O)c(CCC(=O)O)c(C)c4cc23)cc1` to `COc1ccc(-c2cc(=[NH+]c3cccc(C(=O)O)c3)c3cc(C)ccc3o2)cc1.[O-][Cl+3]([O-])([O-])[O-]`, the “hERG current change (%, negative = inhibition) at 1uM” value rises from 6.19% to 6.72%.

First: CCCCCCNC(=O)CC(NS(=O)(=O)c1ccc(NC(C)=O)cc1)C(C)C (stereo not drawn)
Second: CCCCCOc1ccc(CSC(=N)N)cc1[N+](=O)[O-].Cl
The “hERG current change (%, negative = inhibition) at 1uM” value of the first is higher: -0.978% for the first, -3.45% for the second.

Going from `F[B-](F)(F)F.OCCCCC[NH+]=c1cc(-c2ccccc2)oc2ccc(Cl)cc12` to `F[B-](F)(F)F.OCCC[NH+]=c1cc(-c2ccccc2)oc2ccc(Cl)cc12`, the “hERG current change (%, negative = inhibition) at 1uM” value rises from -86.1% to -78%.

Compared with `O=c1cc(-c2ccccc2)oc2ccc(O)cc12`, `O=c1oc2ccc(Cl)cc2cc1-c1ccccc1` is higher in “hERG current change (%, negative = inhibition) at 1uM” value: 4.17% for the first, 16.1% for the second.

First: F[B-](F)(F)F.OCC[NH+]=c1cc(-c2ccccc2)oc2ccc(Cl)cc12
Second: OCCCNc1nc(-c2ccccc2)c2cc(Cl)ccc2n1
The “hERG current change (%, negative = inhibition) at 1uM” value of the first is lower: -71.1% for the first, 5.65% for the second.

First: Clc1ccc(Oc2ncnc3oc(-c4ccccc4)cc23)cc1
Second: COc1ccc(C2CC(c3ccccc3)=NN2c2ccc(S(N)(=O)=O)cc2)cc1OC (stereo not drawn)
The “hERG current change (%, negative = inhibition) at 1uM” value of the first is lower: 6.4% for the first, 7.52% for the second.

Going from `Cc1cc(C(=O)OCC(=O)N2C(C)CCCC2C)c(C)o1` (stereo not drawn) to `CCOC(=O)C1CCN(C(=O)CCS(=O)(=O)c2ccc3c(c2)n(C)c(=O)c(=O)n3C)CC1`, the “hERG current change (%, negative = inhibition) at 1uM” value rises from 9.75% to 10.2%.

Going from `COc1ccc(-n2c(Cc3cccn3C)nnc2SCC(=O)Nc2cccc(NC(C)=O)c2)cc1` to `COc1ccc(CC2(CO)CCN(C/C=C/c3ccccc3OC)CC2)cc1`, the “hERG current change (%, negative = inhibition) at 1uM” value falls from 3.64% to -71.4%.

Going from `Cc1ccc(OCCOCCn2cnc3ccccc3c2=O)c([N+](=O)[O-])c1.O=C(O)C(=O)O` to `CCCCOc1ccc(CSc2nnc(C)n2N)cc1[N+](=O)[O-]`, the “hERG current change (%, negative = inhibition) at 1uM” value rises from -6.31% to -2.42%.

Compared with `Br.O=[N+]([O-])c1ccc(CSC2=NCCN2)cc1`, `CCOc1ccc(CSC2=NCCN2)cc1[N+](=O)[O-].Cl` is lower in “hERG current change (%, negative = inhibition) at 1uM” value: 8.87% for the first, -71% for the second.

Going from `CCCCOc1ccc(CSC(=N)N)cc1[N+](=O)[O-].Cl` to `CCOc1ccc(CSC(=N)N)cc1[N+](=O)[O-].Cl`, the “hERG current change (%, negative = inhibition) at 1uM” value falls from -26.4% to -50.3%.

Compared with `CCCOc1ccc(CSC2=NCCN2)cc1[N+](=O)[O-]`, `CCCCOc1ccc(CSC2=NCCN2)cc1[N+](=O)[O-].Cl` is higher in “hERG current change (%, negative = inhibition) at 1uM” value: -53.5% for the first, -22.3% for the second.

Compared with `COc1ccc(CSC2=NCCN2)cc1Cl.Cl`, `CCOc1ccc(CSC2=NCCN2)cc1Cl.Cl` is higher in “hERG current change (%, negative = inhibition) at 1uM” value: -7.52% for the first, -4.54% for the second.

First: COc1ccc(CSC2=NCCN2)cc1Br
Second: CCCCCOc1ccc(CSC2=NCCN2)cc1[N+](=O)[O-]
The “hERG current change (%, negative = inhibition) at 1uM” value of the first is higher: 10.8% for the first, -60% for the second.

First: CSc1ccccc1C(=O)N1CCN(S(=O)(=O)c2sc(C(=O)O)c(C)c2C(=O)O)CC1
Second: CC(C)CCNC(=O)C1c2ccccc2Oc2ccccc21
The “hERG current change (%, negative = inhibition) at 1uM” value of the first is higher: 0.019% for the first, -12.1% for the second.

With `COc1ccc(/C=C/CN2CCCC(CO)(Cc3cccc(Cl)c3)C2)cc1` (stereo not drawn) the “hERG current change (%, negative = inhibition) at 1uM” value was 3.25%.
